Bioassay records: PubChem, National Center for Advancing Translational Sciences (NCATS)
NPSR antag = blocks cAMP signaling of the human neuropeptide S receptor; Potency, µM (top dose mostly 38.3 µM), for inactives: top-dose activity change, negative = inhibition, actives largely listed as inhibitors; actives 1% (n = 220,000); Q6W5P4; CHO-NPSR cells, cAMP TR-FRET, antagonist mode; active = well fitted curve in the direction sought with a large enough effect; inconclusive = small, poorly fitted or top-dose-only effect, or another doubt; inactive = no such curve, though single readings can be large; an effect the other way counts as inactive or inconclusive; note: potency is the fitted concentration of half-maximal effect; nearly all actives have a fitted effect of over 50% in size
Sfp PPTase inh = blocks B. subtilis Sfp PPTase activity | Potency, µM, for inactives: largest response in the series, negative = inhibition, most hits filed as inhibitors | AID 1490 | Q9F4F7 | Biochemical Sfp PPTase activity, qHTS | actives 3.5% (n = 310,000); active = well fitted curve in the direction sought with a large enough effect; inconclusive = small, poorly fitted or top-dose-only effect, or another doubt; inactive = no such curve, though single readings can be large; an effect the other way counts as inactive or inconclusive;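 note: the enzyme is Sfp with the accession as filed and its product quenches rhodamine fluorescence; potency is the fitted concentration of half-maximal effect; 0% = enzyme reaction without inhibitor and -100% = no enzyme wells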
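After 15 min at room temperature with compound, 15 nM Sfp received 5 uM rhodamine-CoA plus 12.5 uM BHQ-2-ybbR (50 mM Hepes pH 7.6, 10 mM MgCl2). Rate came from the fluorescence difference over 30 min, ex 525/em 598 nm.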
KDM4E inh = blocks human JMJD2E demethylase activity; B2RXH2; JMJD2E catalytic domain, FDH-coupled NADH fluorescence (FDH is formaldehyde dehydrogenase); Potency, µM (series often up to 57.1 µM), inactives show at the top dose activity change, negative = inhibition, actives largely listed as inhibitors; actives 1.6% (n = 230,000); AID 2147;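 note: potency is the fitted concentration of half-maximal effect; 0% = wells with enzyme and -100% = buffer wells without enzyme; nearly all actives have a fitted effect of over 50% in size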
Target sequence (B2RXH2 1-337 limits assumed): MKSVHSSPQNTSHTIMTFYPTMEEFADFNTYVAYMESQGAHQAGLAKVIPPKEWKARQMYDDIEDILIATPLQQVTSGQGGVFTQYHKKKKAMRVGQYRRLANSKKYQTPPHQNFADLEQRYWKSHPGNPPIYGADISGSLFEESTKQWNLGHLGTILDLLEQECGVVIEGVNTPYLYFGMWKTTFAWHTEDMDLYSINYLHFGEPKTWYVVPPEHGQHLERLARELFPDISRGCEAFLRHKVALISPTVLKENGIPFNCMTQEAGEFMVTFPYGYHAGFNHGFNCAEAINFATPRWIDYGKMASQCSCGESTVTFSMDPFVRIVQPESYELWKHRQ
RGS12 GoLoco inh = RGS12 GoLoco-Gai1 interaction inhibition. P63096. Gai1:RGS12 GoLoco peptide FP, rhodamine, 10 min. Potency, µM (titrated, usually from 61.6 µM), without a hit: at the top dose activity, negative = inhibition, hits mostly inhibitors. actives 0.44% (n = 230,000). AID 880; active = well fitted inhibition curve with a large enough effect, not every such curve was filed as active; inactive = no such curve, though single readings can be large or run the other way; note: potency is the fitted concentration of half-maximal effect; nearly all actives have a fitted effect of over 30% in size
Target sequence (P63096 whole entry, looked up): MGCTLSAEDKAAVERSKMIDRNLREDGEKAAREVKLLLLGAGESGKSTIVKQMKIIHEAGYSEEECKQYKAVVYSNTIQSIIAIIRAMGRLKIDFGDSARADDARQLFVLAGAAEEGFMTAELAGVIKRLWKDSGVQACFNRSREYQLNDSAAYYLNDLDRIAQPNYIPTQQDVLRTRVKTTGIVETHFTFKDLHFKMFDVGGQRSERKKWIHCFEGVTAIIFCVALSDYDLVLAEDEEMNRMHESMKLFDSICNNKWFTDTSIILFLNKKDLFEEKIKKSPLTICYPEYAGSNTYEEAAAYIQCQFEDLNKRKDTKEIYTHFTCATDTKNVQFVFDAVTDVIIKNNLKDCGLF
ALDH1A1 block = blocks purified human ALDH1A1 activity | Potency, µM (series often up to 75.3 µM), inactives show at the highest dose activity, negative = inhibition, actives largely listed as inhibitors | Purified ALDH1A1, NADH fluorescence, propionaldehyde substrate | P00352 | actives 7.3% (n = 220,000);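 note: potency is the fitted concentration of half-maximal effect; plate controls were no enzyme wells and a reference inhibitor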
FBPA coupling cs = coupling enzyme interference in Giardia aldolase counter-screen; coupling enzyme system counterscreen, AmpLite Red fluorescence; activity change, negative = inhibition, % at 58.2 µM, hits read low; actives 0.67% (n = 290,000); in the data active = activity change below about -30%
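Counterscreen lacking aldolase: glyceraldehyde-3-phosphate coupling-enzyme reagent preincubated 10 min at RT with compound (at 57.5 uM final), then substrate/coupling system with AmpLite Red added; fluorescence read at 525/598 nm after 20 min RT.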
* hit, by the source's call; [ ] = dose if it differs, or a comment. In the library only some 8.5% were active in any assay of this set; here they are far more common. Unless noted, calls come from the whole dose curve; as a rule, active = well fitted inhibition curve with a large enough effect (not every such curve was filed as active); inconclusive = small, poorly fitted or top-dose-only effect, or another doubt; inactive = no such curve, though single readings can be large or run the other way. Unless noted, % is set by controls: 0 for no effect and ±100 for the full control effect.

How did C/C(=N\NC(=O)c1ccc(CN(C)S(=O)(=O)c2ccc(C)cc2)cc1)c1ccc(OC(F)F)cc1 do in these assays?
NPSR antag: -7.5%[46.1 µM]; Sfp PPTase inh: 18.7%; KDM4E inh: 8.6%; ALDH1A1 block: 25.1µM*; FBPA coupling cs: -7.9

Results for COC(=O)c1c(NC(C)=O)sc(Cc2ccccc2)c1C ?
NPSR antag: -17.8%[46.1 µM]; Sfp PPTase inh: -19.2%; KDM4E inh: -6.2%; RGS12 GoLoco inh: -5.5%; ALDH1A1 block: -3.7%; FBPA coupling cs: 0.1

What do the screens show for `COc1ccc(C2Nc3cc(OC)ccc3-n3cccc32)cc1` (configuration not stated)?
NPSR antag: 15.4%[7.67 µM]; Sfp PPTase inh: -26.6%; KDM4E inh: inconclusive; RGS12 GoLoco inh: 0.1%; FBPA coupling cs: -1.2

What do the screens show for `CC(/C=N/n1c(-c2ccc(Cl)cc2)n[nH]c1=S)=C\c1ccco1`?
NPSR antag: -17.6%[46.1 µM]; Sfp PPTase inh: -29.2%; KDM4E inh: -4.3%; ALDH1A1 block: 28.2µM*; FBPA coupling cs: 0.5

Results for CC(O)C(N)C(=O)O (configuration not stated) ?
Sfp PPTase inh: -9.3%; RGS12 GoLoco inh: -1.2%

Results for Cc1ccc(S(=O)(=O)N/N=C2/CCCCC2C2CCCCC2)cc1[N+](=O)[O-] (configuration not stated) ?
NPSR antag: -16.1%; Sfp PPTase inh: -7.2%; KDM4E inh: -0.5%; RGS12 GoLoco inh: 9.8%; ALDH1A1 block: 35.5µM*; FBPA coupling cs: 11.6

How did CC(C)n1nnc(-c2ccc(OCc3ccccc3F)cc2)n1 do in these assays?
Sfp PPTase inh: -7.3%; FBPA coupling cs: 3.1

How did CCc1ccc(OCC(=O)Nc2ccc(S(=O)(=O)Nc3cc(C)on3)cc2)c(Br)c1 do in these assays?
Sfp PPTase inh: 9.6%

What do the screens show for `Cc1cccc(N=C2NC(=O)C(CO)(CO)S2)c1`?
Sfp PPTase inh: 27.3%; FBPA coupling cs: 0.9

How did CC(=O)NN1C(=O)/C(=C\c2ccc(O)cc2)SC1=S do in these assays?
NPSR antag: 1.6%; Sfp PPTase inh: 10.8%; KDM4E inh: -5.4%; RGS12 GoLoco inh: 106.9%; ALDH1A1 block: -12.0%; FBPA coupling cs: 0.5

Results for Cc1occc1C(=O)N/N=C/c1cccc2ccccc12 ?
Sfp PPTase inh: 4.3%; FBPA coupling cs: 1.8

Results for Cc1csc(NC(=O)CSc2nnc(Cn3c(=O)sc4ccccc43)n2-c2ccccc2)n1 ?
NPSR antag: -15.4%[46.1 µM]; Sfp PPTase inh: 79.4µM*; KDM4E inh: -0.1%; RGS12 GoLoco inh: -0.7%; ALDH1A1 block: inconclusive; FBPA coupling cs: 0.8

How did O=C(Nc1ccc(F)cc1F)c1cc(=O)n(-c2ccccc2)c(=O)[nH]1 do in these assays?
NPSR antag: -3.6%; Sfp PPTase inh: -3.3%; KDM4E inh: -1.7%; RGS12 GoLoco inh: 4.3%; ALDH1A1 block: inconclusive; FBPA coupling cs: -4.5

What do the screens show for `O=C(CSc1nnnn1C1CCCCC1)Nc1ccccc1N1CCOCC1`?
NPSR antag: -6.9%; Sfp PPTase inh: -1.2%; KDM4E inh: 1.7%; RGS12 GoLoco inh: -11.7%; ALDH1A1 block: 28.2µM*; FBPA coupling cs: -11.1

How did CC(=O)C1=C(O)C(=O)N(Cc2ccco2)C1c1ccc(F)cc1 (configuration not stated) do in these assays?
NPSR antag: 4.0%[46.1 µM]; Sfp PPTase inh: 44.7µM*; KDM4E inh: inconclusive; RGS12 GoLoco inh: -1.9%; ALDH1A1 block: -6.3%; FBPA coupling cs: -2.8

What do the screens show for `Cc1ccc(-c2nn(-c3ccccc3)cc2C(=O)N2CCOCC2)cc1C`?
NPSR antag: -14.6%; Sfp PPTase inh: 9.0%; KDM4E inh: 0.2%; RGS12 GoLoco inh: 11.0%; ALDH1A1 block: 10µM*; FBPA coupling cs: -2.5

How did O=C(Oc1oc(-c2ccco2)nc1C=Nc1ccccc1)c1ccoc1 do in these assays?
NPSR antag: -25.8%[46.1 µM]; Sfp PPTase inh: 20µM*; KDM4E inh: 2.9%; RGS12 GoLoco inh: -3.6%; ALDH1A1 block: inconclusive; FBPA coupling cs: -3.4

Results for CCN1C(=O)CC(C(=O)Nc2ccc(F)cc2)SC1=Nc1cccc(OC)c1 (configuration not stated) ?
NPSR antag: -20.7%[46.1 µM]; Sfp PPTase inh: 5.2%; KDM4E inh: -0.5%; RGS12 GoLoco inh: 11.1%; ALDH1A1 block: 10µM*; FBPA coupling cs: -0.7

What do the screens show for `CCOC(=O)C1CCN(S(=O)(=O)c2ccc(Cl)cc2OC)CC1`?
NPSR antag: -9.1%[46.1 µM]; Sfp PPTase inh: 15.8%; KDM4E inh: -2.9%; RGS12 GoLoco inh: 1.0%; ALDH1A1 block: -9.2%; FBPA coupling cs: -2.2

How did O=C(Cn1ncn2c(cc3sccc32)c1=O)NC1CCCC1 do in these assays?
Sfp PPTase inh: 29.7%

How did Cc1cccc(NC(=O)c2cc(NC(=O)C3CC=CCC3C(=O)O)ccc2N2CCOCC2)c1 (configuration not stated) do in these assays?
NPSR antag: -7.9%[46.1 µM]; Sfp PPTase inh: 14.4%; KDM4E inh: -3.8%; RGS12 GoLoco inh: 8.3%; ALDH1A1 block: 3.16µM*; FBPA coupling cs: 0.4

What do the screens show for `CN(C)C(CNC1CC(C)(C)NC(C)(C)C1)c1cccc(F)c1` (configuration not stated)?
Sfp PPTase inh: 9.3%; FBPA coupling cs: 1.2

Results for CC1(C)Cc2c(sc3nc4n(-c5ccccc5)cnn4c(=O)c23)CO1 ?
NPSR antag: 10.8%; Sfp PPTase inh: 5.1%; KDM4E inh: -4.9%; RGS12 GoLoco inh: 3.8%; ALDH1A1 block: -10.1%; FBPA coupling cs: 0.0

Results for COc1ccc(C)cc1-n1nnnc1SCC(=O)NC(=O)NCc1ccco1 ?
NPSR antag: -16.8%[46.1 µM]; Sfp PPTase inh: 15.8µM*; KDM4E inh: -6.5%; RGS12 GoLoco inh: 11.1%; ALDH1A1 block: 12.6µM*; FBPA coupling cs: 1.7

What do the screens show for `CCCCCCn1c(SCC(=O)OC)nc2c1c(=O)[nH]c(=O)n2C`?
NPSR antag: -11.7%[46.1 µM]; Sfp PPTase inh: 15.8µM*; KDM4E inh: 2.3%; RGS12 GoLoco inh: -12.0%; ALDH1A1 block: 3.55µM*; FBPA coupling cs: -3.0

Results for CS(=O)(=O)Cc1cc(Sc2ccccc2)nc(-c2ccncc2)n1 ?
NPSR antag: -20.4%; Sfp PPTase inh: 18.3%; KDM4E inh: 4.6%; RGS12 GoLoco inh: 10.6%; ALDH1A1 block: 11.2µM*; FBPA coupling cs: 3.8

Results for COc1ccnc(Oc2ccc(F)cc2)c1C(=O)N/C=N/OCc1ccccc1 ?
NPSR antag: -14.2%; Sfp PPTase inh: -1.4%; KDM4E inh: -3.8%; RGS12 GoLoco inh: 7.4%; ALDH1A1 block: inconclusive; FBPA coupling cs: 2.9

How did Cc1cccc(N2CCN(C(=O)Cn3sc4nc(C)cc(C)c4c3=O)CC2C)c1 (configuration not stated) do in these assays?
NPSR antag: inconclusive; Sfp PPTase inh: 3.55µM*; KDM4E inh: inconclusive; RGS12 GoLoco inh: 1.41µM*; ALDH1A1 block: 3.55µM*; FBPA coupling cs: 3.3
